Assay [1] addresses human Peroxisome Proliferator-activated Receptor delta (PPARd), PPARD (gene 5467) (UniProt Q03181). Briefly: ATG_PPARd_TRANS: Attagene TRANS-FACTORIAL HepG2 Assay for human Peroxisome Proliferator-activated Receptor delta (PPARd) (AID 2283002). An outline of the steps:
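Measured quantity: GAL4-UAS reporter transcript induction in HepG2 after 24 h chemical dosing, with NR-Gal4 chimeras supplied by transient transfection. Detection by RT-PCR and capillary electrophoresis; upward fit against DMSO.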

For assay [2], the target named is human Retinoic Acid Receptor beta (RARb), RARB (gene 5915) (UniProt P10826). Kind of assay: ATG_RARb_TRANS: Attagene TRANS-FACTORIAL HepG2 Assay for human Retinoic Acid Receptor beta (AID 2283004). An outline of the steps:
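HepG2, transient MRTU transfection, NR–Gal4 chimera, 24 h treatment; RT-PCR plus CE fluorescence detection of reporter mRNA; gain of signal vs DMSO.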

Assay [3] deals with Retinoic acid receptor alpha (Homo sapiens) (UniProt P10276). Kind of assay: ATG_RARa_TRANS: Attagene TRANS-FACTORIAL HepG2 Assay for human Retinoic Acid Receptor alpha (RARa) (AID 2283005). Summed up: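 HepG2 cells transiently transfected with multiple reporter units expressing chimeric RARα-GAL4 fusion, with GAL4-UAS-driven reporters. After 24 h compound exposure, reporter mRNA induction quantified by RT-PCR and capillary electrophoresis with fluorescent labeling; gain-of-signal fitted relative to DMSO control.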

Assay [4] concerns the target Peroxisome proliferator-activated receptor gamma (Homo sapiens) (UniProt P37231). Kind of assay: ATG_PPARg_TRANS: Attagene TRANS-FACTORIAL HepG2 Assay for human Peroxisome Proliferator-activated Receptor-gamma (PPARg) (AID 2283007). An outline of the steps: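 Endpoint reflects upward reporter mRNA change versus DMSO controls. Setup: transiently transfected HepG2, GAL4-UAS reporters driven by chimeric NR-Gal4, 24 h incubation, RT-PCR with capillary electrophoresis read-out.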

Assay [5] has as its target Nuclear receptor subfamily 1 group I member 2 (Homo sapiens) (UniProt O75469). Briefly: ATG_PXR_TRANS: Attagene TRANS-FACTORIAL HepG2 Assay for human Pregnane X Receptor (PXR) (AID 2283008). An outline of the steps: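 HepG2 cells transiently transfected with multiple reporter units, here a PXR-GAL4 chimera driving a GAL4-UAS reporter; 24 h compound exposure. Reporter mRNA measured by RT-PCR, FAM labelling and capillary electrophoresis; gain of signal fitted against DMSO baseline.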

Assay [6] has as its target human Retinoic Acid Receptor gamma (RARg), RARG (gene 5916) (UniProt P13631). Kind of assay: ATG_RARg_TRANS: Attagene TRANS-FACTORIAL HepG2 Assay for human Retinoic Acid Receptor gamma (RARg) (AID 2283009). Summed up:
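HepG2 transiently transfected with GAL4-UAS reporter units and chimeric NR-Gal4 constructs; 24 h compound exposure. Reporter mRNA quantified by RT-PCR, FAM labeling, HpaI digestion and capillary electrophoresis; gain-of-signal versus DMSO.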

Assay [7] concerns the target human RAR-related Orphan Receptor beta (RORb), RORB (gene 6096) (UniProt Q92753). Kind of assay: ATG_RORb_TRANS: Attagene TRANS-FACTORIAL HepG2 Assay for human RAR-related Orphan Receptor beta (RORb) (AID 2283010). An outline of the steps: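 HepG2 cells transiently transfected with GAL4-UAS reporter units expressing chimeric NR-Gal4 protein; reporter mRNA measured 24 h after dosing by RT-PCR, 6-FAM labelling and capillary electrophoresis. Gain-of-signal fitted relative to DMSO baseline.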

Assay [8] concerns the target human RAR-related Orphan Receptor gamma (RORg), RORC (gene 6097) (UniProt P51449). Briefly: ATG_RORg_TRANS: Attagene TRANS-FACTORIAL HepG2 Assay for human RAR-related Orphan Receptor gamma (RORg) (AID 2283011). An outline of the steps:
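Activity is scored as increase in GAL4-UAS reporter mRNA over DMSO, detected by fluorescent RT-PCR and capillary electrophoresis in HepG2 cells transiently expressing a RORg-Gal4 chimera, 24 h after dosing.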

The target in assay [9] is Retinoic acid receptor RXR-alpha (Homo sapiens) (UniProt P19793). Kind of assay: ATG_RXRa_TRANS: Attagene TRANS-FACTORIAL HepG2 Assay for human Retinoid X Receptor alpha (RXRa) (AID 2283012). An outline of the steps: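 HepG2 cells transiently transfected with GAL4-UAS reporter units and chimeric RXRa-Gal4 protein, treated 24 h. Reporter mRNA measured by RT-PCR, fluorescent labelling, HpaI digestion and capillary electrophoresis. Induction fitted against DMSO.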

For assay [10], the target named is human Thyroid Receptor alpha (THRa1), THRA (gene 7067) (UniProt P10827). Briefly: ATG_THRa1_TRANS: Attagene TRANS-FACTORIAL HepG2 Assay for human Thyroid Receptor alpha (THRa1) (AID 2283014). Summed up:
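First, HepG2 cells receive multiple GAL4-UAS reporter units and the chimeric receptor. They are then dosed for 24 h, after which RNA is reverse-transcribed, amplified, labelled, HpaI-cut and sized by capillary electrophoresis; gain relative to DMSO is scored.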

Assay [11] deals with human Retinoid X Receptor beta (RXRb), RXRB (gene 6257) (UniProt P28702). Briefly: ATG_RXRb_TRANS: Attagene TRANS-FACTORIAL HepG2 Assay for human Retinoid X Receptor beta (RXRb) (AID 2283013). Summed up:
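HepG2 cells were transiently transfected with multiplexed GAL4-UAS reporters and a chimeric RXRb-Gal4 construct, then exposed for 24 h. Reporter mRNA was quantified by RT-PCR, FAM labeling, HpaI digestion and capillary electrophoresis; gain of signal was scored against DMSO.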

Outcome and AC50 data for 15 compounds are collected here from PubChem BioAssay (EPA / NIEHS).

The term AC50 denotes the concentration at which the activity in the assay is half-maximal.

Records with an inconclusive call do not appear. Activity calls are given as the source filed them. How the source made its calls: active means hit-call score of the fitted dose curve at least 0.9, where 1 is the maximum; inconclusive means response in the unintended direction; inactive means score below 0.9.

Sequence of Retinoic acid receptor alpha (Homo sapiens) (P10276 whole entry, looked up, the tested form may be a part): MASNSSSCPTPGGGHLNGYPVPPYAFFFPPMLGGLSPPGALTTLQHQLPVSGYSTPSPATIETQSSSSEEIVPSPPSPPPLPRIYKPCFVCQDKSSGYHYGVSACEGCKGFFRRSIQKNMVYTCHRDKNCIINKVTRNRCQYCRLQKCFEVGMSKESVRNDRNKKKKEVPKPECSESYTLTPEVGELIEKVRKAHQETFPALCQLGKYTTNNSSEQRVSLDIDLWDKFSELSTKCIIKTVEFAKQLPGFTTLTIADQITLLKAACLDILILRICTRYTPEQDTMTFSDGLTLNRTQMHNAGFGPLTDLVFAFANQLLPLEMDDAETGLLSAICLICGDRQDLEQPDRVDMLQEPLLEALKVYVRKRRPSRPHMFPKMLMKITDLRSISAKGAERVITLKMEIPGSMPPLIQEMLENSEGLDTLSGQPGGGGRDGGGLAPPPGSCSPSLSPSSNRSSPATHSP
Sequence of human RAR-related Orphan Receptor gamma (RORg), RORC (gene 6097) (P51449 whole entry, looked up, the tested form may be a part): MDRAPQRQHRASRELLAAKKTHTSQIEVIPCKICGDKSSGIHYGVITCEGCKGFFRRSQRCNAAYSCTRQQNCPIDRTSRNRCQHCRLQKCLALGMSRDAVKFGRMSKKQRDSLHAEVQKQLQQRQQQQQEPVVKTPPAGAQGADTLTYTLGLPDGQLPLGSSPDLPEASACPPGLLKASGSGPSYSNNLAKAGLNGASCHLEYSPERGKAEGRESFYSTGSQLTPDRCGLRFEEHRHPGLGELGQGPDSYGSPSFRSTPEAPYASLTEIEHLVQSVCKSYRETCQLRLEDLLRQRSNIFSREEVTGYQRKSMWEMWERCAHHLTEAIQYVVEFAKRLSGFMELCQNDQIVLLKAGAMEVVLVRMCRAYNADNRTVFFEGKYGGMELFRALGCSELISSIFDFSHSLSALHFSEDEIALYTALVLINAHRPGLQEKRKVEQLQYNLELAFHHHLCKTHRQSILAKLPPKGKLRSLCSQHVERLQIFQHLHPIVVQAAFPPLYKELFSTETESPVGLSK
Sequence of Nuclear receptor subfamily 1 group I member 2 (Homo sapiens) (O75469 whole entry, looked up, the tested form may be a part): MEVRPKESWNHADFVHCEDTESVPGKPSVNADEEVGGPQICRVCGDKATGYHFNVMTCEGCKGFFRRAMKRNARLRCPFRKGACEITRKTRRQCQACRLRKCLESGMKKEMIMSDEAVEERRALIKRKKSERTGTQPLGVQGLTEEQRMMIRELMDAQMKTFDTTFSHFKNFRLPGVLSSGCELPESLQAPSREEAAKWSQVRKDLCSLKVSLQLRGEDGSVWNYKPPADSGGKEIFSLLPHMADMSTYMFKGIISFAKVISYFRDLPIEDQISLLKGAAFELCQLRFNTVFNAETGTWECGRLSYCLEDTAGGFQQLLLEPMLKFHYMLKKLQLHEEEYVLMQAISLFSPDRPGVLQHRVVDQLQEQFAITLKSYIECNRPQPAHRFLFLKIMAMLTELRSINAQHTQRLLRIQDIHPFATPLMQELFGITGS
Sequence of Retinoic acid receptor RXR-alpha (Homo sapiens) (P19793 whole entry, looked up, the tested form may be a part): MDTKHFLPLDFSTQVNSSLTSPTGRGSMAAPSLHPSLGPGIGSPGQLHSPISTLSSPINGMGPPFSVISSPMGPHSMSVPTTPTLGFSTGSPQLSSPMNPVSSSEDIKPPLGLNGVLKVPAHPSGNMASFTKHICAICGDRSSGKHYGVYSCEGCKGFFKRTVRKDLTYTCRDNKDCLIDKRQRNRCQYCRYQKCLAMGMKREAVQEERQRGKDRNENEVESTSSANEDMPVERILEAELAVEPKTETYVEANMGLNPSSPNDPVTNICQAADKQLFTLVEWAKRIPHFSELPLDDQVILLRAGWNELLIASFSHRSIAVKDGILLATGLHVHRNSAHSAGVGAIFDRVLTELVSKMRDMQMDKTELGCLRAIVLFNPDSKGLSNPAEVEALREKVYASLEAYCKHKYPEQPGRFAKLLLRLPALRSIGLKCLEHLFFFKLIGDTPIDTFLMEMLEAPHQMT
Sequence of human Retinoic Acid Receptor gamma (RARg), RARG (gene 5916) (P13631 whole entry, looked up, the tested form may be a part): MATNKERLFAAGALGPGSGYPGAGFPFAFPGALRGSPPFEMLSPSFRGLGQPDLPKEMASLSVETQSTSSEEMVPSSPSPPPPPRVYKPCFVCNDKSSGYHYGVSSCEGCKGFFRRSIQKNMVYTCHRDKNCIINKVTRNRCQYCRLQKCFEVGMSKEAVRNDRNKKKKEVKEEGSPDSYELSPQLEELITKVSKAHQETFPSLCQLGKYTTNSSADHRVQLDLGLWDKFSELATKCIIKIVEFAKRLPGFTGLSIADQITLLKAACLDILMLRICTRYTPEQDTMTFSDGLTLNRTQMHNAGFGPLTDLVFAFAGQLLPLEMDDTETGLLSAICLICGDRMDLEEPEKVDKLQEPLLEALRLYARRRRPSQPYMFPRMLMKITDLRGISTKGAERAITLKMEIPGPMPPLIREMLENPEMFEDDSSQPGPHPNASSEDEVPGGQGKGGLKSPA
Sequence of human Thyroid Receptor alpha (THRa1), THRA (gene 7067) (P10827 whole entry, looked up, the tested form may be a part): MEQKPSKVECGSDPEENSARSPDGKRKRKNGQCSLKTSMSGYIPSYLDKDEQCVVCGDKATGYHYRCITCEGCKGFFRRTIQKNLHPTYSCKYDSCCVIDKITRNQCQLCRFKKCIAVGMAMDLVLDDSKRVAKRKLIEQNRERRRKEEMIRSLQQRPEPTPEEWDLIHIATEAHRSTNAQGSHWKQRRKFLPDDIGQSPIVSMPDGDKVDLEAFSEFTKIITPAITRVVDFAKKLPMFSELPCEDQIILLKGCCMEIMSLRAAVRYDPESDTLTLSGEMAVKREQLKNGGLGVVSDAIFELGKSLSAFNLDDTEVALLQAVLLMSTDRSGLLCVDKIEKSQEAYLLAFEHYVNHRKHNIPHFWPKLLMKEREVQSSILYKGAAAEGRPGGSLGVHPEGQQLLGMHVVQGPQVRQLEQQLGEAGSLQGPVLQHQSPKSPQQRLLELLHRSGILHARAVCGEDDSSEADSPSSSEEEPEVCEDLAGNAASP
Sequence of human Retinoic Acid Receptor beta (RARb), RARB (gene 5915) (P10826 whole entry, looked up, the tested form may be a part): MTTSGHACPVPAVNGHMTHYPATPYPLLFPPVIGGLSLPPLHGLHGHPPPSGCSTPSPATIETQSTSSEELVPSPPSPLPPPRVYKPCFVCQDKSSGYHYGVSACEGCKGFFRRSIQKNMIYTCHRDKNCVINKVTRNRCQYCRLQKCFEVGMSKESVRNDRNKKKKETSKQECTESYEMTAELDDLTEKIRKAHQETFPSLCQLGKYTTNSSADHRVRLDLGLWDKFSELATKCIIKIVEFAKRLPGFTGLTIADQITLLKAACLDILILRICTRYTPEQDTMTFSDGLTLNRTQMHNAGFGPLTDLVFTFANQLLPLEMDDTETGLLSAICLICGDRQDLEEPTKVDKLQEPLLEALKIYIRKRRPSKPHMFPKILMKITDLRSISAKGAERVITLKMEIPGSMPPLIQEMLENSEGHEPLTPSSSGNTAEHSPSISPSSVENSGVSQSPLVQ
Sequence of Peroxisome proliferator-activated receptor gamma (Homo sapiens) (P37231 whole entry, looked up, the tested form may be a part): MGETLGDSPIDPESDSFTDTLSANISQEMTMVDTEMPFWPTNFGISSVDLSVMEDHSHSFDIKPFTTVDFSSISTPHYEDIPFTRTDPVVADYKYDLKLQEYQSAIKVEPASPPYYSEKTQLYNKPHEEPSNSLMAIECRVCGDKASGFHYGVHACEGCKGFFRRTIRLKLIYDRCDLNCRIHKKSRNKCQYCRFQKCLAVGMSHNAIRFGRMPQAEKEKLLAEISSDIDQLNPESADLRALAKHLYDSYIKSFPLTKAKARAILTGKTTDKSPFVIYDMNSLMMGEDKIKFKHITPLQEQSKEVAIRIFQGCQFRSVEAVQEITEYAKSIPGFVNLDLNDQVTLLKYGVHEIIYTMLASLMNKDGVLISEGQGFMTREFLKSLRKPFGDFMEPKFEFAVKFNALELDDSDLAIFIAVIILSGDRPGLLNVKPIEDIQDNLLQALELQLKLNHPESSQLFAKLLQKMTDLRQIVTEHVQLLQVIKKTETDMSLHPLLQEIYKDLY
Sequence of human Retinoid X Receptor beta (RXRb), RXRB (gene 6257) (P28702 whole entry, looked up, the tested form may be a part): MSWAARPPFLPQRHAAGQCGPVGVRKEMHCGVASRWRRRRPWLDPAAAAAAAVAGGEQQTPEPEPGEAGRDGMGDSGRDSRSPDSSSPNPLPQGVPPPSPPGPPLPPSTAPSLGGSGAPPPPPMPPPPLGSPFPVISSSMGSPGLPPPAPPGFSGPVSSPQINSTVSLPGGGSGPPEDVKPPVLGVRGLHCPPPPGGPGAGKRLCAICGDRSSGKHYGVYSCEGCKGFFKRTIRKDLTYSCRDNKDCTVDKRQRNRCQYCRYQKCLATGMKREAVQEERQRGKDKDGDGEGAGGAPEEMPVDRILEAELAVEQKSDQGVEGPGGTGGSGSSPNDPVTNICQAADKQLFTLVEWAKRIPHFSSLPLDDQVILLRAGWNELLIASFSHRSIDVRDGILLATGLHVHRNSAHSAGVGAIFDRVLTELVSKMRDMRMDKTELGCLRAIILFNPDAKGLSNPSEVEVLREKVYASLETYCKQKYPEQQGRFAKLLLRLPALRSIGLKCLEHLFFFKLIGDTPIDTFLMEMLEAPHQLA
Sequence of human Peroxisome Proliferator-activated Receptor delta (PPARd), PPARD (gene 5467) (Q03181 whole entry, looked up, the tested form may be a part): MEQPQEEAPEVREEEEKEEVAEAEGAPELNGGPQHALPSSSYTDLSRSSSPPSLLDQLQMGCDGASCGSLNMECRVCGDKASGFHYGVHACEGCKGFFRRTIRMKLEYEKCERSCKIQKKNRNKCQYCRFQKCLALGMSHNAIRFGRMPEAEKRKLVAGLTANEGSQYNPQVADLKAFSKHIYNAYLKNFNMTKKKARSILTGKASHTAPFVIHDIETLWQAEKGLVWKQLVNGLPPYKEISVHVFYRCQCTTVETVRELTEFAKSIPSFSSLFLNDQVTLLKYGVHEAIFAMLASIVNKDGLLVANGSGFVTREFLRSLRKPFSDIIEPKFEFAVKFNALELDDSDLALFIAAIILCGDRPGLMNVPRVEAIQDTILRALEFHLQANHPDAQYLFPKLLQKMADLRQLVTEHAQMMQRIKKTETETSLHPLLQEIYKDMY

With `Cc1ccc2ccccc2n1`, the compound was classed as inactive in assay [1], in assay [2], in assay [3], in assay [4], in assay [5] and in assay [6]. Further, the result in assay [7], in assay [8], in assay [9] and in assay [10] was inactive.

With `COc1cc(C(C)(C)C)c(O)c(C(C)(C)C)c1`, the outcome in assay [1], in [4], in [5] and in [10] was inactive. Also, the AC50 is 15.4 µM (active) in assay [9] and 0.745 µM (active) in [11].

Consider `CCOC(=O)c1ccccc1OC`, for which the compound was classed as inactive in assay [1], in assay [2], in assay [4], in [5], in [6] and in assay [9]. Moreover, the outcome in assay [11] was inactive.

As for `C=CC[N+](C)(C)CC=C`, the outcome in assay [1], in assay [2], in assay [3], in assay [5], in assay [6] and in [7] was inactive. The outcome in assay [9] was inactive.

Take `O=c1oc(=O)c2cc3c(=O)oc(=O)c3cc12`: the compound was called inactive in assay [1], in assay [4], in assay [5], in assay [6], in assay [8] and in assay [9].

As for `CC(C)OP(=O)(CP(=O)(OC(C)C)OC(C)C)OC(C)C`, the call in assay [1], in assay [4], in [8], in [11] and in assay [10] was inactive. Besides, in assay [5], the AC50 is 3.27 µM (active).

Regarding `CC(C)(Oc1ccc(CCNC(=O)c2ccc(Cl)cc2)cc1)C(=O)O`, the AC50 in assay [1] is 79.4 µM (active); in assay [4], 27.6 µM (active). The outcome in [5] was inactive.

As to `CC1(CO)CN(c2ccccc2)NC1=O` (stereo unspecified), the result in [1], in [2], in assay [4], in assay [5] and in [8] was inactive.

For the compound `Clc1nc(C(Cl)(Cl)Cl)c(Cl)c(Cl)c1Cl`, the result in [1], in [7], in [8], in assay [9] and in assay [10] was inactive. Further, the concentration at half-maximal activity (AC50) in [4] was 1.45 µM (active); in assay [5] it was 21.2 µM (active); in assay [11], 21.8 µM (active).

On to `CNC(=O)Oc1ccc2c(c1)[C@]1(C)CCN(C)[C@@H]1N2C`, for which the call in assay [1], in assay [4] and in [5] was inactive.

For `Fc1c(F)c(F)c(Br)c(F)c1F`, the call in [1], in [2], in [3], in assay [4], in assay [5] and in assay [9] was inactive. Also, in assay [11], the result was inactive.

In the case of `CC(C)=CCC/C(C)=C/COC=O`, the outcome in assay [1], in assay [4], in assay [5], in [8], in [9] and in assay [11] was inactive. Further, in [10], the compound was called inactive.

Take `C[Si](O[Si](C)(C)C)O[Si](C)(C)C`: the outcome in [1], in [4], in [5] and in assay [9] was inactive. The AC50 in assay [11] is 61.7 µM (active).

Consider `C=C(C)[C@@H]1CCC2=CC(=O)C[C@@H](C)[C@]2(C)C1`, for which the result in [1], in [4], in assay [5], in assay [9] and in [11] was inactive.

On to `ClCCCl`, for which the compound was called inactive in assay [1], in [4], in assay [5], in assay [7], in assay [8] and in [11].
